Experimental data reported in the supplement of paper PMC10849652.
The full data set covers some 7,900 targets. This sample favours those with a hit. About 0.6% of all pairs of compound and target were hits.

Columns and labels:
Experiment in all cases: log2 fold change, soluble protein after heating vs DMSO (PISA); higher = thermal stabilisation; K562 cells, 10 uM, 30 min; active = over 0.2 and 3.5 SD of the protein, either way, in both replicates (recomputed)
[1] = compound: C1=CC=C(C=C1)[C@H](COC2=CC3=C(C=C2)NC(=O)N3)NC(=O)C4=CC=CN(C4=O)CC5=CC(=C(C=C5)F)F
Outline: (§1)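 Values are thermal stability changes relative to control samples and are taken from duplicates. They are stated as log2 fold changes. Before quantification by TMTpro 16plex LC-MS/MS with equalised channel sums, K562 cells at 2×10^6 cells/mL were treated with 10 μM compound for 30 min, heated in aliquots for 3 min across 48°C-58°C, pooled, extracted in PBS with 0.5% NP-40 at 4°C, and centrifuged at 21,000xg for 90 min to give the soluble supernatant.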

[2] = compound: CC1=C(SC2=C1C(=N[C@H](C3=NN=C(N32)C)CC(=O)N)C4=CC=C(C=C4)Cl)C
Outline: as §1

[3] = compound: CC1=C2C(=CC=C1)N=C(N(C2=O)C3=CC=CC=C3C)CN4C=NC5=C(N=CN=C54)N
Outline: as §1

[4] = compound: Cc1sc2c(c1C)C(c1ccc(Cl)cc1)=N[C@@H](CC(=O)OC(C)(C)C)c1nnc(C)n1-2
Outline: as §1

[5] = compound: c1ccc([C@@H]2C[C@H]2NC2CCNCC2)cc1
Outline: as §1

Measured: log2 fold change

VARS2, A0A0G2JL52
inactive: [1] -0.006 | [2] 0.006 | [3] 0.044 | [4] -0.004 | [5] -0.015

UBA6
inactive: [1] -0.018 | [2] 0 | [3] 0.06 | [4] 0.001 | [5] -0.002

TMEM219 (UniProt Q86XT9)
Chain of UniProt Q86XT9 (Q86XT9 whole entry, looked up): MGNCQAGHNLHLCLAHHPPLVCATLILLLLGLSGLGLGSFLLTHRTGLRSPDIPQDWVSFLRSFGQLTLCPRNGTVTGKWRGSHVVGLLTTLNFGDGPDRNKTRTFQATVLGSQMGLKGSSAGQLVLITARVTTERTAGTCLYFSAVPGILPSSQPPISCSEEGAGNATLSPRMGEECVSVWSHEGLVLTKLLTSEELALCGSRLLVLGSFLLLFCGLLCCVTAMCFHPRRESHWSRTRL
inactive: [1] 0.066 | [2] -0.023 | [3] -0.172 | [4] 0.016 | [5] -0.162

UBE2E3 (UniProt Q969T4)
Chain of UniProt Q969T4 (Q969T4 whole entry, looked up): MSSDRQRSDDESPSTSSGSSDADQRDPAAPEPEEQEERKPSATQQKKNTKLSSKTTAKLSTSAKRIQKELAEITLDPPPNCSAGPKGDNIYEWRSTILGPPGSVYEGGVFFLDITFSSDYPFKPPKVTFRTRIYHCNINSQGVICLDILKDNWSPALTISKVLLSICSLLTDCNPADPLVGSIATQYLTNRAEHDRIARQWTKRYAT
inactive: [1] -0.076 | [2] 0.119 | [3] 0.115 | [4] -0.088 | [5] -0.023

VPS8 (UniProt Q8N3P4)
Chain of UniProt Q8N3P4 (Q8N3P4 whole entry, looked up): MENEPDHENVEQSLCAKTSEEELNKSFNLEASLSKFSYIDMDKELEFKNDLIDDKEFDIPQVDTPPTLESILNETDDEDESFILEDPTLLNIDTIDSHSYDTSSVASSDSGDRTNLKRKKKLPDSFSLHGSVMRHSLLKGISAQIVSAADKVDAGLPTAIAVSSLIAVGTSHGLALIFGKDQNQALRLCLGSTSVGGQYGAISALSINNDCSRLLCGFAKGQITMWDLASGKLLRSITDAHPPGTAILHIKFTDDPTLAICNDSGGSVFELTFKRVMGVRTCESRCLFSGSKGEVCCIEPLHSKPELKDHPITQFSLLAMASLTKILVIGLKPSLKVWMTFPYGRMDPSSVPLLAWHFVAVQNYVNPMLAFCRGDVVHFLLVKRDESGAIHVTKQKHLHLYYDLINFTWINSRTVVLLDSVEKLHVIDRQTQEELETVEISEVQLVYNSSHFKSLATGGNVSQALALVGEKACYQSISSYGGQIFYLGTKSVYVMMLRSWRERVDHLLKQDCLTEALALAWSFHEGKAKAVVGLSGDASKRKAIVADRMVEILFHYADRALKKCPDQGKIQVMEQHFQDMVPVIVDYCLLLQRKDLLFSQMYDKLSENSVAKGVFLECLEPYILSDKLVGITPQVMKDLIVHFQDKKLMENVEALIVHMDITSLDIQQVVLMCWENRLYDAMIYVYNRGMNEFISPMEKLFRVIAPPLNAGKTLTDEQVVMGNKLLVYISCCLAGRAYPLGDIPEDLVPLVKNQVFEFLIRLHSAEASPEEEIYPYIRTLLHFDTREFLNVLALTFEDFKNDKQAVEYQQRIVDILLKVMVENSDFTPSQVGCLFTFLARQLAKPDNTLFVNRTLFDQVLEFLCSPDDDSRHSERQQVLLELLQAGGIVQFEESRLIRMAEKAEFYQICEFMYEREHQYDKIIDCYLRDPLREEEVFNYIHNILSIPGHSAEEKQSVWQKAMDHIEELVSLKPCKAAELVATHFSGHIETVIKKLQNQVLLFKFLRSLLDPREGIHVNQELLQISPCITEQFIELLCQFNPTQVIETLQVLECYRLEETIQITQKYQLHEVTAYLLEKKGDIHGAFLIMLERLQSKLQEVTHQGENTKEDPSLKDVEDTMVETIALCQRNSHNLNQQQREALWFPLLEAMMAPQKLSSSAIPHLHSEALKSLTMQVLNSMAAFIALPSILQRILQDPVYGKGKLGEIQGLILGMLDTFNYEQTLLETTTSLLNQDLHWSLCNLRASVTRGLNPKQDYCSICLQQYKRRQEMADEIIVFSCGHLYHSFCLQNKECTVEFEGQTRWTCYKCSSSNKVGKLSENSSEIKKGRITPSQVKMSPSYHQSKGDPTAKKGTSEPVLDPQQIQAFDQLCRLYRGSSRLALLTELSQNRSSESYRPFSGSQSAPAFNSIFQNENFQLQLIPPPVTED
inactive: [1] -0.08 | [2] 0.106 | [3] 0.042 | [4] -0.034 | [5] 0.017

TOE1 (UniProt Q96GM8)
inactive: [1] 0.049 | [2] -0.036 | [3] -0.095 | [4] 0.065 | [5] 0.014

VPS53 isoform 4 (UniProt Q5VIR6)
Chain of UniProt Q5VIR6 (Q5VIR6 whole entry, looked up): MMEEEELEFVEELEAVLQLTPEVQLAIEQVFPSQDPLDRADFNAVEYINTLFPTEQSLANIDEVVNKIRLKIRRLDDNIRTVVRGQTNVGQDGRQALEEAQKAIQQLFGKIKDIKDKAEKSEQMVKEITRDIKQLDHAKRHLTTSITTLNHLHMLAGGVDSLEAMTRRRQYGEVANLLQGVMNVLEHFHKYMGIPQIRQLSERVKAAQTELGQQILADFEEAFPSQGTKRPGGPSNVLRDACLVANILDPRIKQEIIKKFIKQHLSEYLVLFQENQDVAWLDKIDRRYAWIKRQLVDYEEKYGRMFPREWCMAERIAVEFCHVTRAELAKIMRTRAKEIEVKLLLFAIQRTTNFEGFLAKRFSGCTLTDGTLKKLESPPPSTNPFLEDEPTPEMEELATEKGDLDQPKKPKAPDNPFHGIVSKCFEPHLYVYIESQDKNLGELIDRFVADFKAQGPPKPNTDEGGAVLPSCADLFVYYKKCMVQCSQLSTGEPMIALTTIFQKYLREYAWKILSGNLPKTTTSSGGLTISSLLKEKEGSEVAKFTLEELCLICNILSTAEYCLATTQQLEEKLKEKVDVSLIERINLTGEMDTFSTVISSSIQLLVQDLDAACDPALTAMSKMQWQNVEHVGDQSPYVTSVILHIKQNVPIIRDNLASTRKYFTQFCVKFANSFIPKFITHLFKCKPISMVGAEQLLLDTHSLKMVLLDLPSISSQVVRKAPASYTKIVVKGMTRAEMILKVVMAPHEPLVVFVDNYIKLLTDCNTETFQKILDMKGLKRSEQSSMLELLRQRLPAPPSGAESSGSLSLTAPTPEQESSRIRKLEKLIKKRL
inactive: [1] -0.009 | [2] 0.02 | [3] 0.049 | [4] -0.006 | [5] -0.007

XPO6 (UniProt Q96QU8)
Chain of UniProt Q96QU8 (Q96QU8 whole entry, looked up): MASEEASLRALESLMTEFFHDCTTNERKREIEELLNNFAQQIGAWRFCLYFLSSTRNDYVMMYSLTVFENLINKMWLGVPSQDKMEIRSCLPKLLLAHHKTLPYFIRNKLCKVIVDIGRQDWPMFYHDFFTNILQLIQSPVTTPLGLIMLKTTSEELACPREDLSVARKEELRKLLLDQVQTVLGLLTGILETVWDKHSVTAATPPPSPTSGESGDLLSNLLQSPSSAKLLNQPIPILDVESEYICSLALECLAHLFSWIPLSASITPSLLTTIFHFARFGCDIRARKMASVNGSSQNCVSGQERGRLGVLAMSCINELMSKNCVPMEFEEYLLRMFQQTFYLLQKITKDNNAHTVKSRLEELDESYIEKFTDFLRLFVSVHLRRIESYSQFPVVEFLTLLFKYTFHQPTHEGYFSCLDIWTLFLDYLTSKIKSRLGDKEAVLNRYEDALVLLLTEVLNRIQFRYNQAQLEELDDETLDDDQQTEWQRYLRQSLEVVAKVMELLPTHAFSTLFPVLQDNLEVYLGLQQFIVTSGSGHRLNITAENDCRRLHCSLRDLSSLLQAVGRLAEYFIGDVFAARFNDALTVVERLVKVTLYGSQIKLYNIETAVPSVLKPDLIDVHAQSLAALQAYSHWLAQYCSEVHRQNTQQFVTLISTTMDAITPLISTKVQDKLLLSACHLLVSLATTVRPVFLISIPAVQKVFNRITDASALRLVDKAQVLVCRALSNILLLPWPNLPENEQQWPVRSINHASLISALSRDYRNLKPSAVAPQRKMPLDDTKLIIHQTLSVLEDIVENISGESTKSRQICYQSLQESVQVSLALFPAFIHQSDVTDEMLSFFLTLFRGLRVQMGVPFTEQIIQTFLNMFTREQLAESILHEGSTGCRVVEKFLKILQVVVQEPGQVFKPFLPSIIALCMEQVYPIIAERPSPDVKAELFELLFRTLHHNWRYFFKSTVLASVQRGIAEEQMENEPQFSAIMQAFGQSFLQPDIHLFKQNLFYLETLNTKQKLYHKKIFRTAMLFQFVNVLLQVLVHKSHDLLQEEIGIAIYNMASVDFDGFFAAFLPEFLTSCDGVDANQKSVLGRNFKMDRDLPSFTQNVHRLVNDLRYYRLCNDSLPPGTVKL
inactive: [1] 0.35 | [2] 0.019 | [3] 0.082 | [4] 0.015 | [5] -0.072

TTC4 (UniProt O95801)
Chain of UniProt O95801 (O95801 whole entry, looked up): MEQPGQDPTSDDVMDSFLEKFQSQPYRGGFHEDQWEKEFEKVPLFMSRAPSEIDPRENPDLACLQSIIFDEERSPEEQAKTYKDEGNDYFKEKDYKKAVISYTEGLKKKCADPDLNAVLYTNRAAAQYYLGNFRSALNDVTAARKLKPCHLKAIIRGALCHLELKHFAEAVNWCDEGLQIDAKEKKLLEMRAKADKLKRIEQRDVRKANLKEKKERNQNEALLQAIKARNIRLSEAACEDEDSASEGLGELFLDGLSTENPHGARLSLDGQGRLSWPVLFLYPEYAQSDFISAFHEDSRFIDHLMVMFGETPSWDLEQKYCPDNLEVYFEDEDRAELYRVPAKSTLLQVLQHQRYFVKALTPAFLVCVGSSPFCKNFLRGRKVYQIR
inactive: [1] -0.089 | [2] -0.008 | [3] 0.099 | [4] 0.022 | [5] -0.029
